Measurements as given in PubChem BioAssay (NCI).
About 83,000 compounds went through this panel and 20% of them were active in at least one assay; those are over-represented in the sample as a whole.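 Single-concentration screen, 48 h exposure, 96-well plates. Endpoint: percent growth. Below 10 = active.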 A number with no mark means an inactive call. Active and inactive are the calls of the source.

Test system: TK-10 renal
Assay: NCI-60 one-dose screen, 48 h (100 = growth as untreated, 0 = no growth, -100 = all killed)
Conditions: 10 µM unless noted

In order of falling growth:
1. Cc1cc(=O)c2cc3nc(-c4cccnc4)oc3c(Br)c2o1  153%
2. Cc1ccc(S(=O)(=O)NN/C(N)=N\S(=O)(=O)c2cc(C)c(Cl)cc2SCc2ccccc2)cc1  130%
3. COc1ccccc1NC(=O)Nc1ccc(-c2nc3ccccc3o2)cc1  118%
4. N=C(N)c1ccc(-c2ccc(-c3ccc(Cl)c(Cl)c3)o2)nc1  116%
5. COC(=O)c1ccc(CSc2nnc(-c3ccncc3)o2)cc1  116%
6. COC(=O)c1ccc2oc(NC(=O)c3ccc(N4CCOCC4)c([N+](=O)[O-])c3)nc2c1  115%
7. CCOC(=O)N1CCc2c(sc3c2C(=O)N[C@H](c2ccc(OC)cc2)N3)C1  109%
8. COc1ccc(-c2nnc(SCC(=O)NC3=NN=C(c4ccccc4)CS3)o2)cc1  106%
9. N#Cc1c(NC(=O)c2ccccc2I)sc2c1CCCC2  106%
10. Cc1c(Cl)cccc1NS(=O)(=O)c1ccccc1  104%
11. CCn1c(Sc2nnc(NC(=O)CCN3CCCC3)s2)nc2c1c(=O)n(C)c(=O)n2C  104%
12. CCn1c(Sc2nnc(NC(C)=O)s2)nc2c1c(=O)n(C)c(=O)n2C  103%
13. Cc1cn(C2CCCCC2)c(=O)[nH]c1=O  99.8%
14. C[C@@H]1CC[C@@H]2[C@@H]1[C@H](OC(=O)/C=C/c1ccccc1)[C@]1(CCCOCCOCCOCCOC(=O)CCCC[C@@H]3SC[C@@H]4NC(=O)N[C@@H]43)C[C@@H](OC(=O)CO)[C@@]2(C)O1  99%
15. Cc1cc(-c2ccc(N(C)C)cc2)c2sc(=O)[nH]c2n1  97.7%
16. Cc1nc2ccc(C(=O)NCc3cc(C(=O)O)c(C)o3)cc2nc1C  97.6%
17. NS(=O)(=O)c1cn(-c2ncnc3nc[nH]c23)ccc1=O  94.5%
18. CCOc1ccc(-c2nc3ccc(-c4nc5ccc(N6CCN(C)CC6)cc5[nH]4)cc3[nH]2)cc1OCC  91%
19. O=C1Nc2ccccc2/C1=N/N=C/c1c[nH]c2ccccc12  78.4%
20. N=C(N)c1ccc(-c2ccc(-c3ccc(Cl)c(Cl)c3)o2)cc1  76%
21. Cn1ncc2c(Nc3ccc(Br)cc3)nc(Nc3ccc(Br)cc3)nc21  73.1%
22. COc1ccccc1C(=O)NC(=S)Nc1ccc(-c2nc3ccccc3[nH]2)cc1  59.6%
23. COc1cc2c(c(OC)c1OC)C(=O)/C(=C/c1cc(C)c(O)c(C)c1)S2  59.2%
24. Cc1ccc(/C=C(\C#N)n2nnc3cc(Cl)c(Cl)cc32)cc1  44.6%
25. COc1ccc(/C=C(\C#N)n2nnc3ccccc32)cc1  44%
26. CCCCCCCC/C=C/CCCCCCCC1=NCC[N+]1(CCO)CCO  41.2%
27. CN1C(=O)CCC(N2C(=O)c3cccc(NCCOCCOCCNC(=O)c4cc5c(o4)C(=O)c4ccccc4C5=O)c3C2=O)C1=O (centres undefined)  32.4%
28. N#C/C(=C\c1ccc2c(c1)OCO2)n1nnc2ccccc21  28.3%
29. Cl.Fc1c[c-]c(-c2ccccn2)c(F)c1.[Pt].c1ccc(P(c2ccccc2)C([PH+](c2ccccc2)c2ccccc2)[PH+](c2ccccc2)c2ccccc2)cc1  24.3%
30. O=C(c1ccccc1)c1ccc(N2C(=O)C3C4c5ccccc5C(/C=C/C(=O)c5ccccn5)(c5ccccc54)C3C2=O)cc1 (centres undefined)  20.1%

For `C=C1C(=O)O[C@H]2[C@H]1CC/C(COC(=O)/C=C/C(=O)NCc1ccc(Cn3c(=O)sn(-c4ccccc4)c3=O)cc1)=C\CC[C@@]1(C)O[C@@H]21`, the growth was -38.6% (active).
For `O=C(NC(=S)Nc1ccc(-c2nc3ccccc3[nH]2)cc1)c1ccc2ccccc2c1`, the growth was -16.5% (active).
In the case of `COc1ccc(-c2cc(-c3ccc(Nc4nc(Nc5ccccc5)nc(Nc5ccc(Cl)cc5)n4)cc3)nc(N)c2C#N)cc1`, the growth was -86.6% (active).
`COc1ccc(Nc2ncc(Br)c(NCCCNC(=O)C3CCC3)n2)cc1` was tested, and the growth was 5.53% (active).
With `N#C/C=C(\c1ccc([N+](=O)[O-])cc1)n1nnc2cc(Cl)c(Cl)cc21` the growth was -16.2% (active).
`Cl.Fc1c[c-]c(-c2ccccn2)c(F)c1.[Pt].c1ccc([PH+](C[PH+](c2ccccc2)c2ccccc2)c2ccccc2)cc1` was tested, and the growth was -81.4% (active).
For `O=C(NCCN1CCC(O)CC1)c1cc2c(o1)C(=O)c1ccccc1C2=O`, the growth was -91.8% (active).
With `Cl.Fc1c[c-]c(-c2ccccn2)c(F)c1.[Pt].c1ccc([PH+](c2ccccc2)c2ccccc2[PH+](c2ccccc2)c2ccccc2)cc1` the growth was -87.2% (active).
For `O=C(NCCOCCOCCOCCNC(=O)c1cc2c(o1)C(=O)c1ccccc1C2=O)NC12CC3CC(CC(C3)C1)C2`, the growth was -3.88% (active).
